From ChEMBL document CHEMBL3988442, “University of Dundee, Small-Polar-MMV Screening Library” (2021)
In all, about 85,000 compounds went through this assay and about 440 (0.52%) showed an effect of 50% or more. The full list was thinned out, with strong results kept by preference.

Assay: In vitro enzyme assay to detect hydrolysis of chlorophenol red-beta-D-[…] directly proportional to the number of Toxoplasma stably expressing beta-galactosidase
Format: functional, organism-based, Toxoplasma gondii
Set-up: scale not given: in the data most compounds retested in dose-response had high values

CN(C)C(=O)Nc1cc(F)cc(F)c1
Percent Effect (50 µM): 57.68%

CC(C)N(C)CC(=O)NCCn1cccc1
Percent Effect (50 µM): 7.108%

COc1cccc(CNCC2CN(C)CCO2)c1 (stereo not drawn)
Percent Effect (10 µM): -20.59%

COCCn1cncc1CO
Percent Effect (50 µM): 5.728%

Cc1cccc(OCC(=O)NCC2CCNCC2)c1
Percent Effect (50 µM): -0.8091%

O=C(CCN1C(=O)CCC1=O)Nc1ccc(F)cc1
Percent Effect (50 µM): 6.107%

CSc1ccc(CNc2ccn(CCC(N)=O)n2)cc1
Percent Effect (50 µM): -4.331%

Cc1csc(CNCc2c(C)nn(C)c2N2CCOCC2)n1
Percent Effect (10 µM): -26.69%

CCc1ccc(CN(CCCn2ccnc2)Cc2ccc(C)s2)o1.O=C(O)CC(O)(CC(=O)O)C(=O)O
Percent Effect (10 µM): 5.317%

CC(=O)Nc1cc(S(=O)(=O)NCCN(C)C)ccc1C
Percent Effect (50 µM): 12.19%

COCC(=O)N1CCN(c2ncnc3cccc(F)c23)CC1
Percent Effect (10 µM): -5.192%

COC(=O)c1cnc(OC)cn1
Percent Effect (50 µM): 10.7%

Cc1nc2c(c(NCc3cnc4c(c3)CCC4)n1)CNC2
Percent Effect (10 µM): -1.27%

COc1ccc2oc(CNC(C)(CO)CO)cc2c1
Percent Effect (50 µM): 4.082%

O=C(CCN1C(=O)CCC1=O)OCCc1cccs1
Percent Effect (50 µM): -8.658%

C[C@@H]1CN(C(=O)c2csc(CN(C)C)n2)C[C@]1(C)O
Percent Effect (50 µM): 11.61%

Clc1ccccc1C1(c2ccnc(C3CC3)n2)CCNCC1
Percent Effect (10 µM): 61.01%

Cc1noc(C)c1S(=O)(=O)N(C)Cc1ccoc1
Percent Effect (50 µM): -13.17%

Cc1nc(C2(O)CCCNCC2)sc1CCOc1ccc(F)c(F)c1.Cl (stereo not drawn)
Percent Effect (10 µM): 36.46%

O=C1CC(C(=O)N2CCOC3(CCCC3)C2)CCN1 (stereo not drawn)
Percent Effect (50 µM): -8.974%

Cc1[nH]ncc1C(=O)NCCCSCC(C)C
Percent Effect (50 µM): 11.62%

Nc1nc(O)cc(N2CCC(c3cc(Cc4ccccc4)n[nH]3)CC2)n1
Percent Effect (10 µM): 2.428%

O=C(NCc1ccc2c(c1)OCO2)n1ccnc1
Percent Effect (50 µM): 96.82%

COc1ccccc1CC#N
Percent Effect (50 µM): 14.35%

Cc1cncc(C(=O)Nc2sc(C)cc2C(N)=O)c1
Percent Effect (50 µM): 2.925%

Cc1nn(C)c(C)c1CNC(=O)c1cc(NC(=O)C2CC2)n(C)n1
Percent Effect (10 µM): 56.77%

Cc1ccc(CN2Cc3nnn(C)c3C(COCC3CC3)C2)s1.O=C(O)C(F)(F)F (stereo not drawn)
Percent Effect (10 µM): -9.58%

O=C(O)C(F)(F)F.O=C([C@@H]1CCO[C@@H]2CCN(Cc3ccc(F)cc3)C[C@H]21)N1CCCCO1
Percent Effect (10 µM): 73.44%

Clc1cccc(-c2cccc(N3CCC(NC4CCOCC4)CC3)c2)c1
Percent Effect (10 µM): 94.46%

COCCN(CC(=O)N(C)C)c1ncccn1
Percent Effect (50 µM): 1.212%

CCn1nc(C)c2ncnc(N3CCCC(C)C3)c21 (stereo not drawn)
Percent Effect (10 µM): 16.85%

NCCN1CCc2c(Cl)cccc2C1=O
Percent Effect (50 µM): 17.2%

OC1(Cc2ccccc2F)CCNC1 (stereo not drawn)
Percent Effect (50 µM): 78.69%

CCc1ncc(C(=O)N2CCOCC2CC(=O)c2ccccc2)s1 (stereo not drawn)
Percent Effect (10 µM): 3.663%

CN(C)C(=O)N1CC2(CCOCC2)c2cc(NS(=O)(=O)C3CC3)ccc21
Percent Effect (10 µM): -3.564%

CC(C)c1nccc(C2(c3ccccc3Cl)CCNCC2)n1
Percent Effect (10 µM): 24.49%

Cn1nnc(NC(=O)c2ccc(C#N)cc2F)n1
Percent Effect (50 µM): -8.268%

Cc1ccc(CN2CCC(N)C2=O)cc1 (stereo not drawn)
Percent Effect (50 µM): 0.3266%

CN(C)c1cc(CNC(=O)c2cnccn2)ccn1
Percent Effect (10 µM): 21.24%

O=C(CC1CSCCN1)NCCc1ccc(F)cc1F (stereo not drawn)
Percent Effect (50 µM): 0.8144%

CCOC(=O)c1sc(O)nc1C
Percent Effect (50 µM): -0.2183%

CCN1CCCN(c2ccccn2)CC1
Percent Effect (50 µM): 3.404%

Cc1ncc(CNC(C)(C)CO)c2cc(C(=O)c3ccc(Br)cc3)oc12
Percent Effect (10 µM): 20.02%

Cc1ncc(CN2CCOC(c3ccc(-c4cnn(C)c4)cn3)C2)s1 (stereo not drawn)
Percent Effect (10 µM): -14.87%

CCCN1CCC(Cc2noc(C3CCNC3)n2)CC1 (stereo not drawn)
Percent Effect (50 µM): 2.055%

N#Cc1c(Cl)nsc1NCC1(c2ccccc2)CCC1
Percent Effect (10 µM): 79.2%

O=C(CN1CC(c2nc(C3CC3)no2)C1)N1CCOCC1.O=C(O)C(=O)O
Percent Effect (10 µM): 76.44%

Cc1nc(-c2ccc(NCCc3ccc(O)cc3)nc2)[nH]c(=O)c1C
Percent Effect (10 µM): 31.24%

CCCNC(=O)C1CCCN1 (stereo not drawn)
Percent Effect (50 µM): 2.398%

Cc1cc(Br)cc(C(=O)NC2(C(N)=O)CC2)c1
Percent Effect (50 µM): 10.26%

CSCC(CCO)NC(=O)c1cccc(F)c1Cl (stereo not drawn)
Percent Effect (10 µM): -17.37%

COc1ccc(Nc2nc3c(C)nn(C)c3c(=O)n2C)cc1
Percent Effect (10 µM): 8.6%

CCN1C[C@H]2CCN(C(=O)NC)CC[C@H]2S1(=O)=O
Percent Effect (10 µM): 59.16%

CC(O)CNCc1ccc(OCc2ccc3c(c2)OCCO3)cc1.Cl (stereo not drawn)
Percent Effect (10 µM): -0.2514%

COc1cccc(COCC(=O)N2CCCC(n3cncn3)C2)c1 (stereo not drawn)
Percent Effect (10 µM): 5.194%

COCc1nc(CCN)no1
Percent Effect (50 µM): -5.41%

O=C(NCc1csc(N2CCCC2)n1)C1CNCCO1 (stereo not drawn)
Percent Effect (50 µM): 26.16%

CC(NC(=O)NCCCN1CCCC1=O)c1ccco1 (stereo not drawn)
Percent Effect (50 µM): -1.872%

CCc1cc(=O)[nH]c(-c2ccc(NCCC(C)O)nc2)n1 (stereo not drawn)
Percent Effect (10 µM): 3.239%

CC(NC(=O)c1ccc(Cl)cc1)c1nnc(SCC(=O)O)n1C (stereo not drawn)
Percent Effect (10 µM): 78.32%

Cc1ccc(C(CCNCCCN(C)C)C2CCOC(C)(C)C2)cc1.O=C(O)C(=O)O (stereo not drawn)
Percent Effect (10 µM): 86.28%

COCCOCC(=O)Nc1ccnn1-c1ccc(Cl)cc1
Percent Effect (10 µM): 0.922%

Cc1ccccc1OCCC(=O)OC(C)C(=O)Nc1sccc1C(N)=O (stereo not drawn)
Percent Effect (10 µM): -4.306%

CCn1ccc(C(=O)NCc2ccco2)n1
Percent Effect (50 µM): -13.38%

Cc1ccc(C2COCCN2)o1 (stereo not drawn)
Percent Effect (50 µM): 3.644%

CC(=O)Nc1ncc(S(=O)(=O)N2CCN(C3CCCCC3)CC2)s1
Percent Effect (10 µM): -4.699%

CC(C)N(CC(N)=O)CC(=O)NCCc1cccs1
Percent Effect (50 µM): 12.36%

CCOc1ccc(C(=O)N2CCC(N)CC2)cc1
Percent Effect (50 µM): 56.89%

COc1cc(NC(=O)CCN2CC(O)C2)cc(OC)c1
Percent Effect (50 µM): -10.62%

CN(CCOCCO)CCOc1ccc(F)cc1
Percent Effect (50 µM): 15.3%

CC1CCN(CCNC(=O)Nc2ncnn2C)CC1
Percent Effect (50 µM): 93.89%

Cn1cc(C(=O)NCCc2noc(C3CC3)n2)cn1
Percent Effect (50 µM): -7.141%

CCC(NC(=O)c1cc(N)[nH]n1)c1nc(C)c[nH]1 (stereo not drawn)
Percent Effect (50 µM): 4.795%

CN(C)S(=O)(=O)c1ccc(-c2nc(C#N)c(NC(C)(C)C)o2)o1.Cl
Percent Effect (10 µM): 91.6%

N#Cc1ccc(-n2nccc2N)cc1
Percent Effect (50 µM): 92.39%

Cn1c(C(C)(C)N)nc2ccccc21
Percent Effect (50 µM): 4.322%

CN(C1CCCCC1)S(=O)(=O)NC1CCCCNC1=O (stereo not drawn)
Percent Effect (50 µM): -10.23%

COc1ccc(N2CCCN(CC(=O)N3CCNC(=O)C3)CC2)cc1
Percent Effect (10 µM): -0.2401%

CCCc1nc(NCCCn2cccn2)c2c(n1)c(C)nn2CC
Percent Effect (10 µM): 20.81%

CC(C)(C)c1ccc(-n2ncc3c2CCCC3N)cc1 (stereo not drawn)
Percent Effect (10 µM): 50.93%

NCc1nc(-c2ccccn2)no1
Percent Effect (50 µM): -15.18%

CCN1CN=C(NS(=O)(=O)c2ccc(C)cc2)NC1
Percent Effect (50 µM): -65%

NCc1cc2c([nH]c1=O)CCC2
Percent Effect (50 µM): 5.937%

COc1ccc(C)cc1-c1[nH]c2ccccc2c1C(=O)O
Percent Effect (10 µM): 55.01%

O=C(NCCSCc1cccc(Cl)c1)C1CNCCO1 (stereo not drawn)
Percent Effect (50 µM): 4.575%

CN1CCOC(C(=O)N(C)Cc2cccc(O)c2)C1 (stereo not drawn)
Percent Effect (50 µM): -4.809%

COc1cccc(N2Cc3nc(=O)[nH]n3C2=O)c1
Percent Effect (10 µM): -7.908%

CC(=O)Nc1ncc(S(=O)(=O)N2CCC(C)CC2)s1
Percent Effect (10 µM): -14.89%

COCc1nn(Cc2ccccc2Cl)c(=O)o1
Percent Effect (50 µM): 10.13%

NC(=O)c1ccccc1COC(=O)c1ccsc1
Percent Effect (50 µM): 4.513%

CC(CCNC(=O)CCc1cccnc1)n1ccnc1 (stereo not drawn)
Percent Effect (50 µM): -1.131%

Cc1noc(C)c1C(=O)N(C)C1CCS(=O)(=O)C1 (stereo not drawn)
Percent Effect (50 µM): -15.63%

O=S(=O)(NCCC(O)c1cccs1)c1ccccc1 (stereo not drawn)
Percent Effect (10 µM): 0.7722%

CC(C)CNC(=O)CSc1n[nH]c(-c2ccccn2)n1
Percent Effect (50 µM): 52.47%

Cc1ccc(-c2cccc(N3CCC(NC4CCOCC4)CC3)c2)cc1
Percent Effect (10 µM): 36.9%

NCCNC(=O)c1ccc(-c2ccc(Cl)cc2)s1
Percent Effect (50 µM): 89.1%

Cc1ccc(CN(C)C(=O)CN2CCCC(Cn3cncn3)C2)cc1 (stereo not drawn)
Percent Effect (10 µM): -19.93%

CS(=O)(=O)c1cc(Cl)cc(CN)c1
Percent Effect (50 µM): -21.93%

CCn1c(NCc2cccnc2)nc2c(C)nn(C)c2c1=O
Percent Effect (10 µM): 57.44%

NCCNc1ccc2ccccc2n1
Percent Effect (50 µM): -5.159%

CC1Cc2ccccc2N1C(=O)c1ccccn1 (stereo not drawn)
Percent Effect (50 µM): 2.942%

Cc1n[nH]c(SCCNC(=O)CC2C=CS(=O)(=O)C2)n1 (stereo not drawn)
Percent Effect (50 µM): 9.381%

Clc1cnn(CCN2CCN(C3CCNC3)CC2)c1 (stereo not drawn)
Percent Effect (50 µM): 12.09%

O=C(CCCNC(=O)C1CC1)Nc1cnn(-c2ccccc2Cl)c1
Percent Effect (10 µM): 12.28%

CC(=O)NCCCc1nc2ccccc2n1C
Percent Effect (50 µM): -0.2926%

CCN1CCN(c2nnc(-c3ccccn3)s2)CC1
Percent Effect (50 µM): 1.346%

COCc1nn(CC(=O)c2cc(F)ccc2F)c(=O)o1
Percent Effect (50 µM): 53.45%

O=C(CCOc1cccc(F)c1)N1CCCC(n2cncn2)C1 (stereo not drawn)
Percent Effect (10 µM): -5.343%

Nc1cc(-c2c[nH]nc2C2CCN(C(=O)C3CCCC3)C2)ccn1 (stereo not drawn)
Percent Effect (10 µM): 5.055%

CCCc1nc(NCCCn2ccnc2)c2c(n1)c(C)nn2CC
Percent Effect (10 µM): 67.95%

CCN1CCN(CC(=O)Nc2ccc(OC)cc2)CC1
Percent Effect (50 µM): 6.454%

CCCNC(=O)C1=NN(C)C(=O)CC1
Percent Effect (50 µM): -13.89%

CC(=O)NCCCS(=O)(=O)c1ccc(C)cn1
Percent Effect (50 µM): -5.9%

CCCNCc1ccc(OCc2ccc3c(c2)OCCO3)cc1.Cl
Percent Effect (10 µM): 26.87%

Cc1csc(CCNC(=O)CSCC#N)n1
Percent Effect (50 µM): -3.488%

CNC(=O)c1cccc(NC(C)C(=O)NCC(C)C)c1 (stereo not drawn)
Percent Effect (50 µM): -5.14%

Cc1nn(C)c(C)c1CC(=O)NCCc1ccccn1
Percent Effect (50 µM): -1.397%

Cc1nnc(NC(=O)N(CCO)C2CC2)s1
Percent Effect (50 µM): -4.304%

Cc1noc(NC(=O)c2ccc(F)cc2)n1
Percent Effect (10 µM): -4.949%

Cc1nc(N2CCN(C(=O)c3ccco3)CC2)c2c(n1)c(C)nn2C
Percent Effect (10 µM): 56.5%

Cc1cccc(NCC2CCN(CCC(N)=O)C2)n1 (stereo not drawn)
Percent Effect (50 µM): 2.724%

O=C(c1ccc(-c2ccc(O)nc2)s1)N1CCSCC1
Percent Effect (10 µM): 61.48%

O=C(CN1CCn2ccnc2C1)NC1CCS(=O)(=O)C1 (stereo not drawn)
Percent Effect (50 µM): 6.953%
